# ABHD5-PLIN5 inh – ABHD5-PLIN5 interaction inhibitors, primary screen, cell lysate, split luciferase complementation, luminescence; 360,000 compounds, 0.78% hits; AID 602281, 2012; Split G. princeps luciferase complementation, 4 h; Perilipin-5 (Homo sapiens) + 1-acylglycerol-3-phosphate O-acyltransferase ABHD5 (Homo …; inhibition, % at 4 µM;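 active = inhibition above the mean inhibition across every tested compound plus 3 SD, cut at about 22% in these data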;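 note: 0% = DMSO only wells and the 100% control is not disclosed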
# Target sequence (Q00G26 whole entry, looked up): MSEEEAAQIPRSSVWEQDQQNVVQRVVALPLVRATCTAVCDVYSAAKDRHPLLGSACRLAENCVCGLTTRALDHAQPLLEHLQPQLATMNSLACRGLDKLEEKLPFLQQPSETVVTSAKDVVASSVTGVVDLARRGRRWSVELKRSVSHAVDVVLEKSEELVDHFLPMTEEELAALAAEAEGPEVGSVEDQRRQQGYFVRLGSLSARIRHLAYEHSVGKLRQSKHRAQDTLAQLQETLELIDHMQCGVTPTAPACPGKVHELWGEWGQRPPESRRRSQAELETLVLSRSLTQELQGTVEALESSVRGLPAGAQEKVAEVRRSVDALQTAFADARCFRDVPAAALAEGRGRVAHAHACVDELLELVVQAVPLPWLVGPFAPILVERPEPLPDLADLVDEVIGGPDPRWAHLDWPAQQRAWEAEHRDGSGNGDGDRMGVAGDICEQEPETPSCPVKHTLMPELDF
# Target sequence (Q8WTS1 whole entry, looked up): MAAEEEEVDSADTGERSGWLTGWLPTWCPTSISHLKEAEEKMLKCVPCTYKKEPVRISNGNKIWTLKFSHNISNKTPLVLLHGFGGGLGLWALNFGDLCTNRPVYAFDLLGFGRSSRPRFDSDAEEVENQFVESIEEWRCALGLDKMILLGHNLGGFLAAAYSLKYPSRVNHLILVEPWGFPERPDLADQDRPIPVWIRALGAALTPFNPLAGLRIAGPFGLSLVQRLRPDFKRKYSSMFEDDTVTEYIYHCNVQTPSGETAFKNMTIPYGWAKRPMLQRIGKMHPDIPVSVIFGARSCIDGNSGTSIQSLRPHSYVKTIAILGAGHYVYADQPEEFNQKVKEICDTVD
# HIF-2a inh – HIF-2a reporter inhibitors, primary screen, luminescence, 786-0 RCC cells; AID 624352, 2012; 786-0 RCC cells HIF-2a reporter, luciferase luminescence, overnight; inhibition, % at 18.8 µM; 360,000 compounds, 0.72% hits;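 active = inhibition of the luminescence signal of 40% or more relative to plate controls, in a single-dose primary screen at 18.75 µM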
# Peg3 promoter – Peg3 promoter-driven luciferase inhibitors, primary screen, cell-based, HeLa, luciferase luminescence; HeLa PEG-Prom luciferase reporter, overnight; 360,000 compounds, 1.7% hits; inhibition, % at 20 µM;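 active = inhibition of at least 50% at 20 µM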
# KKLEB tox – cytotoxicity in KKLEB CF airway cells, primary screen, cytotoxicity control for CF NF-kB inhibitor project, cell-based, uHTS, fluorescence assay plates | KKLEB CF airway cells viability, ATPlite luminescence, overnight; active compounds read low; cells stimulated with P. aeruginosa culture filtrate | activity change (cytotoxicity), % at 5 µM | 360,000 compounds, 0.36% hits | AID 602141, 2011;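 active = corrected activity change at or below -50% at 5 µM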
# CF NFkB inh – inhibitors of PAF-induced NF-kB signaling, primary screen, cell-based, GFP fluorescence, uHTS | KKLEB NF-kB-GFP reporter, GFP fluorescence overnight | inhibition, % at 5 µM | 360,000 compounds, 0.86% hits | AID 588850, 2011;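 active = at least 50% inhibition at 5 µM, scaled per plate between neutral and stimulator controls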;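 note: PAF is a Pseudomonas aeruginosa culture filtrate used as stimulus; plate controls were PAF-stimulated DMSO wells for no effect and unstimulated DMSO wells for full effect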
# TRPM1 prom inh – inhibitors of MITF-dependent TRPM1 promoter reporter, primary screen, cell-based, SK-MEL-5, single point, luciferase; 330,000 compounds, 0.83% hits; SK-MEL-5 TRPM1 promoter luciferase, 24 h; inhibition, % at 12.5 µM;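 active = mean inhibition across replicates of 60% or more, whatever share of single replicates reaches that level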
# ABHD5 PLIN5 conf – ABHD5-PLIN5 interaction inhibitors, confirmation, biochemical, luminescence; shares compounds with ABHD5-PLIN5 inh; inhibition, % at 4 µM; 2,200 compounds, 67% hits; in the data active = inhibition above about 23%;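 note: 0% = DMSO vehicle wells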
# HNF4 split-luc – HNF4 dimerization inhibitors, counter-screen for ABHD5-PLIN5 interaction inhibitor project, biochemical, split-luciferase complementation, luminescence. shares compounds with ABHD5-PLIN5 inh. inhibition, % at 4 µM. 2,200 compounds, 77% hits. AID 651674, 2012;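 active = mean inhibition across replicate wells exceeding the computed hit threshold, cut at about 13% in these data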;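 note: light from luciferase halves that rejoin when HNF4 fusion proteins dimerize; 0% = DMSO only wells and the 100% control is not given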
# The depositor's hits bear a star; . = no result shown. Compounds with a hit are over-represented: about 3% of the library has one in this group of screens.
SMILES,ABHD5-PLIN5 inh,HIF-2a inh,Peg3 promoter,KKLEB tox,CF NFkB inh,TRPM1 prom inh,ABHD5 PLIN5 conf,HNF4 split-luc
O=C(CCCOc1ccc(Cl)cc1Cl)N/N=C/c1ccccc1,-3,-1,7,-6,-6,-8,.,.
O=C(COC(=O)c1cc(S(=O)(=O)N2CCc3ccccc3C2)ccc1Cl)NCc1ccco1,28*,4,3,10,-7,-1,45*,59*
COc1ccc(C(NC(=O)/C=C/c2ccco2)c2ccc(OC)c(OC)c2)cc1OC,24*,-5,7,13,-27,-4,59*,54*
N=c1c(C(=O)NCc2ccco2)cc2c(=O)n3ccccc3nc2n1Cc1ccc(Cl)cc1,26*,2,12,-11,0,-3,14,23*
Cc1noc(C)c1NC(=O)N1C[C@H](O)COC[C@H]2O[C@@H](CC(=O)NCC3CCCCC3)CC[C@@H]21,-4,-12,.,.,.,.,.,.
CC(C)[C@H](CN1CCC[C@H]1CN1C(N)=NC[C@@H]1Cc1ccccc1)N1C[C@@H](Cc2ccccc2)N(CCc2ccc(Cl)c(Cl)c2)C1=N,36*,6,-15,4,-14,-6,23*,6
COc1ccc(NC(C)=O)c(C)c1,6,19,-3,2,-14,2,.,.
CCOc1cc(/C=C2\SC(=Nc3ccc(CC)cc3)NC2=O)ccc1OCC(=O)O,2,-25,22,9,13,0,.,.
CC1C/C(=C\c2cccnc2)C(=O)/C(=C/c2cccnc2)C1 (stereo not given),91*,93*,107*,-96*,105*,97*,100*,93*
CC1CCCCC1NC(=O)c1ccc(S(=O)(=O)NCC2CCCO2)cc1 (stereo not given),1,8,-8,0,7,3,.,.
O=C(O)c1ccc(/C=C/C(=O)c2ccc3c(c2)OCCCO3)cc1,49*,-14,-34,-12,18,10,48*,43*
CCC1(C(=O)OC)NC(c2ccco2)C2C(=O)N(c3ccccc3)C(=O)C21 (stereo not given),25*,-2,-19,-7,12,-8,11,13*
Cn1ccnc1Sc1cc(NCCCO)c([N+](=O)[O-])c2nonc12,26*,21,85*,18,-19,-3,29*,95*
Cc1ccc(/C=C2/NC(=O)N(Cc3ccc(Br)cc3)C2=O)o1,55*,32,11,-4,-7,-9,63*,93*
CCCN1C(=O)S/C(=C/c2ccc(N3CCOCC3)o2)C1=O,83*,-239,-142,4,-3,-51,32*,93*
Cc1nc(NC(=O)CSc2nnc(C3CC3)n2C)sc1C,-4,-51,-22,2,-1,-6,.,.
COC(=O)C1=C[C@@H](C(=O)OC)[C@@H]2C3=C(C(=O)C2(C)C)[C@H](C)n2c(=O)n(-c4ccccc4)c(=O)n2[C@@H]3C1,9,7,1,3,8,2,.,.
O=C(Cn1c(=O)n(Cc2ccco2)c(=O)c2c3c(sc21)CCCC3)Nc1ccccc1,53*,36,23,0,10,-2,24*,10
C#CCNC(=O)C1=C[C@@H](C)C[C@@H](OCc2ccc(CO)cc2)O1,6,-31,-23,2,-24,-15,.,.
Cc1ccc(-c2csc(N3CCN(c4cc5c(cc4Cl)nc(C)n5CCN4CCCCC4)CC3)n2)cc1,9,1,-2,-26,14,-8,.,.
Cc1ccc(Nc2cc(C)nc(NCc3ccccc3)n2)cc1,23*,-7,73*,-29,37,41,12,15*
CC(C)(C)c1ccc(C(=O)c2c[nH]c(C(=O)NCc3cccnc3)c2)cc1,4,-87,-79,8,10,-11,.,.
CCOC(=O)c1cnc(SCC(=O)Nc2cc(OC)cc(OC)c2)nc1N,-1,21,37,-15,12,12,.,.
COc1ccc(OC)c2cc3ccccc3cc12,48*,-29,55*,-3,-53,27,67*,12
CC(NC(=O)CN1C(=O)NC2(CCCCCC2)C1=O)c1ccccc1Cl (stereo not given),4,17,5,12,3,0,.,.
SMILES,ABHD5-PLIN5 inh,HIF-2a inh,Peg3 promoter,KKLEB tox,CF NFkB inh,TRPM1 prom inh,ABHD5 PLIN5 conf,HNF4 split-luc
Cc1ccccc1Nc1nc(N)nc(COC(=O)c2ccccc2)n1,-2,-142,-252,-5,10,-78,.,.
COc1ccc(C)cc1NC(=O)CSCc1cc(=O)n2c(C)csc2n1,3,14,-1,5,-20,-12,.,.
COc1ccc(C(=O)NCCCOc2cccc(NC(C)=O)c2)cc1,7,-21,-13,2,1,-4,.,.
Cc1ccc(NC(=O)Cc2sc(C)nc2-c2ccc(C)cc2)cc1,0,-30,-34,6,-17,-11,.,.
CCOC(=O)c1sc(NC(=O)Nc2ccccc2Cl)cc1C,-11,-233,-185,-7,-1,-34,.,.
O=C(COC(=O)c1cc(-c2ccc(Cl)s2)nc2ccccc12)NCc1ccco1,38*,-53,-24,5,-61,-4,59*,56*
O=C(NCc1ccccc1)C(C1CC1)n1c(=O)c(-c2ccco2)nc2ccccc21 (stereo not given),38*,3,.,.,.,.,37*,13*
CN1CCS/C1=C/C=C1/SC(=S)N(Cc2ccccc2)C1=O,25*,-176,-112,-9,-19,-52,22*,18*
COC(=O)c1cccc(S(=O)(=O)N(Cc2ccco2)Cc2cc3cc(OC)ccc3[nH]c2=O)c1,42*,13,33,-12,10,11,56*,66*
COc1ccc(NC(=O)c2cc3ccccc3cc2O)cc1,48*,-266,-363,1,8,-75,53*,22*
COc1cccc(-c2nn(-c3ccccc3)cc2/C=C(/NC(=O)c2ccccc2)C(=O)O)c1,4,10,12,1,9,-5,.,.
CCc1cc2c(=O)n(Cc3ccco3)c(SCc3c(C)noc3C)nc2s1,26*,-8,31,-28,-73,25,30*,51*
